This is an account of results in PubChem BioAssay (Tox21).

Assay [1] can be described thus: Nuclear factor erythroid 2-related factor 2/antioxidant responsive element (Nrf2/ARE) small molecule agonists: qHTS cell viability counter screen in human keratinocytes (AID 1919968; active means well fitted curve in the direction sought with a large enough effect in the repeat runs; an effect the other way counts as inactive or inconclusive; further: nearly all actives have a fitted effect of over 55% in size). In outline:
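Parallel cytotoxicity read: KeratinoSens HaCaT cells, compound treatment 23 h, viability by CellTiter-Fluor fluorescence 1 h post-reagent.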

Assay [2] in a line: Nuclear factor erythroid 2-related factor 2/antioxidant responsive element (Nrf2/ARE) small molecule agonists: luciferase reporter gene qHTS assay in human keratinocytes (AID 1919969). Further: nearly all actives have a fitted effect of over 35% in size. In general terms: In a reporter assay the amount or activity of a reporter protein is the signal.
Assay [3] concerns the target Gonadotropin-releasing hormone receptor (Homo sapiens) (UniProt P30968). Nature of the assay: Human gonadotropin-releasing hormone receptor (GnRHR) small molecule agonists, calcium flux assay in GnRHR-HEK293 cells (AID 1920063). Further: nearly all actives have a fitted effect of over 35% in size. The procedure, abridged:
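Calcium flux, agonist mode, human GnRHR stably integrated in HEK293; dye 1 h at 37 C before compound; Ex/Em=480/540 kinetic read, 3 min; 15 concentrations, triplicate.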

For assay [4], the target named is KiSS-1 receptor (Homo sapiens) (UniProt Q969F8). Nature of the assay: Human kisspeptin (KISS1R) small molecule agonists, calcium flux assay in KISS1R-HEK293 cells (AID 1920064; active means well fitted curve in the direction sought with a large enough effect in the repeat runs; an effect the other way counts as inactive or inconclusive). In outline: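 Triplicate 15-concentration series were applied to dye-loaded human KISS1R HEK293 cells, and agonist-evoked calcium fluorescence was captured for 3 min.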
On the technique in general: A change in cytosolic calcium serves as a functional read-out for many receptors and channels.

The nature of assay [5]: G protein-coupled receptor (GPCR) small molecule agonists, calcium flux assay: HEK293 wild type cell line counter screen (AID 1920065). In outline:
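Non-specific calcium responders were flagged by adding DMSO-dissolved compounds to dye-loaded cells and reading 480/540 nm fluorescence each second for 3 min; ATP served as positive control.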

Assay [6] in a line: p53 small molecule agonists, cell-based qHTS assay with human liver microsomes (AID 1963577).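 Further: p53 response element beta-lactamase reporter cells with liver microsomes plus NADPH.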 The procedure, abridged: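 Metabolically competent format: test substances, human liver microsomes and NADPH (both 0.5 mg/mL final) incubated with p53RE-bla cells 16 h at 37 C. Beta-lactamase reporter signal then quantified by fluorescence.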
Assay [7] can be described thus: p53 small molecule agonists, cell-based qHTS assay with rat liver microsomes (AID 1963578). In outline:
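Each plate received p53RE-bla cells, then compound, then rat liver microsomes and NADPH (both 0.5 mg/mL final). Plates were held 16 h at 37 C, and beta-lactamase activity was detected with LiveBLAzer over 2 h.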
A general note: Quantitative high-throughput screening tests each substance at several concentrations.

Assay [8] in a line: p53 small molecule agonists, cell-based qHTS assay with human liver microsomes: qHTS cell viability counter screen (AID 1963579). Further: nearly all actives have a fitted effect of over 45% in size. The procedure, abridged:
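Tox21 library compounds, delivered from DMSO stocks, were tested on p53RE-bla cells together with 0.5 mg/mL human liver microsomes and 0.5 mg/mL NADPH (final) over 16 h at 37 C; CellTiter-Glo luminescence served as the cytotoxicity measure.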

The nature of assay [9]: p53 small molecule agonists, cell-based qHTS assay with rat liver microsomes: qHTS cell viability counter screen (AID 1963580). Further: nearly all actives have a fitted effect of over 45% in size. The procedure, abridged: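 After the beta-lactamase ratio was read, CellTiter-Glo was added to the same wells and luminescence measured at 30 min; cells had been treated 16 h at 37 C with compounds, rat liver microsomes and NADPH (0.5 mg/mL final each).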

Assay [10] can be described thus: p53 small molecule agonists, cell-based qHTS assay: qHTS cell viability counter screen (AID 1963581). Further: nearly all actives have a fitted effect of over 45% in size. The procedure, abridged: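 Multiplexed with the reporter read, a CellTiter-Glo step (30 min, room temperature) gauges ATP-based viability of HCT-116 p53RE-bla cells after 16 h compound incubation at 37 C.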
The nature of assay [11]: p53 small molecule agonists, cell-based qHTS assay (AID 1963582; active means well fitted activation curve with a large enough effect in the signal ratio in the repeat runs, not every such curve was filed as active; the % refers to the signal ratio). The procedure, abridged: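 Beta-lactamase reporter cells (p53RE-bla) treated with compounds for 16 h at 37 C; FRET substrate, 2 h, room temperature; fluorescence intensity.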
The target of assay [12] is 5-hydroxytryptamine receptor 2A (Homo sapiens) (UniProt P28223). Nature of the assay: 5-hydroxytryptamine receptor 2A (HTR2A) small molecule antagonists, cell-based qHTS assay (AID 1963586). Further: nearly all actives have a fitted effect of over 45% in size. In outline: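 CHO cells stably expressing human HTR2A were plated for 18 h at 37 C, then loaded with calcium dye for 1 h. Compounds were preincubated 5 min at room temperature before DOI (4 nM solution) was added. Kinetic fluorescence was read for 3 min.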

Assay [13] has the same target. Nature of the assay: 5-hydroxytryptamine receptor 2A (HTR2A) small molecule agonists, cell-based qHTS assay (AID 1963587). Further: nearly all actives have a fitted effect of over 30% in size. The procedure, abridged: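 CHO cells stably expressing human HTR2A, plated 18 h, loaded with calcium dye 1 h at 37 C. Agonist mode: compounds added and intracellular calcium fluorescence recorded kinetically for 2 min at 1 sec intervals.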
For assay [14], the target named is Muscarinic acetylcholine receptor M1 (Homo sapiens) (UniProt P11229). Nature of the assay: Cholinergic receptor muscarinic 1 (CHRM1) small molecule antagonists, cell-based qHTS assay (AID 1963588). Further: nearly all actives have a fitted effect of over 40% in size. Further: potency means the concentration at half of the fitted maximal effect. The procedure, abridged:
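Compounds were tested at 15 concentrations in three independent runs. Dye-loaded CHRM1-CHO cells were exposed 5 min at room temperature before stimulation by acetylcholine added at 50nM. Intracellular calcium was read kinetically on FDSS for 3 min.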

Assay [15] has the same target. Nature of the assay: Cholinergic receptor muscarinic 1 (CHRM1) small molecule agonists, cell-based qHTS assay (AID 1963589). Further: nearly all actives have a fitted effect of over 35% in size. In outline:
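qHTS, 15-point titration, 3 independent runs: compounds pin-transferred onto dye-loaded CHRM1-CHO cells (human M1), calcium fluorescence followed every second to detect agonism.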

Assay [16] is described as follows: cAMP Responsive Elements (CRE) small molecule agonists, cell-based qHTS assay (AID 1963590). In outline: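 Quantitative HTS for CRE agonists: HEK 293T CRE-bla cells, overnight plating, 3 h compound incubation at 37 C/5% CO2, then 2 h room-temperature LiveBLAzer B/G FRET substrate loading.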
The nature of assay [17]: cAMP Responsive Elements (CRE) small molecule antagonists, cell-based qHTS assay (AID 1963591; active means well fitted inhibition curve with a large enough effect in the signal ratio in the repeat runs, not every such curve was filed as active; the % refers to the signal ratio). The procedure, abridged: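 Fluorescence intensity from cleaved LiveBLAzer B/G substrate (2 h, room temperature) quantified CRE-bla activity in HEK 293T cells exposed 3 h to compound with 0.25 uM final NKH477.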
Assay [18] deals with Beta-2 adrenergic receptor (Homo sapiens) (UniProt P07550). Nature of the assay: Adrenergic beta2 receptor (ADRB2) small molecule antagonists, cell-based qHTS assay (AID 1963592). Further: series mostly up to about 92 µM; nearly all actives have a fitted effect of over 50% in size. In outline:
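Assay format: CHO-ADRB2 cells, 18-20hr seeding at 37C/5% CO2, then compound plus 1nM isoproterenol agonist mix for 0.5hr RT. Homogeneous time-resolved fluorescence cAMP detection after 1hr, expressed as 665/615 nm ratio.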

The target of assay [19] is D(2) dopamine receptor (Homo sapiens) (UniProt P14416). Nature of the assay: Dopamine D2 receptor (DRD2) small molecule antagonists, cell-based qHTS assay (AID 1963595; active means well fitted inhibition curve with a large enough effect in the signal ratio in the repeat runs, with a control signal flat; the % refers to the signal ratio). In outline: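 Human DRD2 antagonist qHTS measuring cAMP by HTRF. The cells are exposed to compound for 10 min, then to NKH477 (200 nM) and quinpirole (12 nM) for 30 min at RT, with Ro20-1724 (0.1 mM) present throughout.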

For assay [20] the target is unchanged. Nature of the assay: Dopamine D2 receptor (DRD2) small molecule agonists, cell-based qHTS assay (AID 1963594). Further: nearly all actives have a fitted effect of over 35% in size. In outline: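 HEK293 cells stably expressing human DRD2, pre-treated with PDE inhibitor Ro20-1724 (0.1 mM final) and compound 10 min at room temperature, then stimulated with NKH477 (200nM […]) for 30 min. cAMP read by HTRF (665/620 nm).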

Records with an inconclusive call do not appear. The source holds several records for some structures; these can differ, active in one and inactive in another. Calls of active or inactive are those of the source. Unless noted, the call rests on the fitted dose curve.

D(2) dopamine receptor (Homo sapiens), sequence (P14416 whole entry, looked up): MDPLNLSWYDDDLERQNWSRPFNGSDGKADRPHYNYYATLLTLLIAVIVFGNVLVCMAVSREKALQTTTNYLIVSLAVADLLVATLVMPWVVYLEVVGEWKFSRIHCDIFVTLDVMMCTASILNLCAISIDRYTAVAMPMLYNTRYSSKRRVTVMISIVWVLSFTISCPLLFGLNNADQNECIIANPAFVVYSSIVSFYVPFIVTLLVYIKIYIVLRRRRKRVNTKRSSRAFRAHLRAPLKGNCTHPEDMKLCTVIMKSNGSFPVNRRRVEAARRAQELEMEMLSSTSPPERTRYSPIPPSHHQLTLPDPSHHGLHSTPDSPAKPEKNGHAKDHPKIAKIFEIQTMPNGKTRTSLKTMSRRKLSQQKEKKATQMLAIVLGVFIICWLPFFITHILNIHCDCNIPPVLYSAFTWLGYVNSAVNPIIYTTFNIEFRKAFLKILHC
Beta-2 adrenergic receptor (Homo sapiens), sequence (P07550 whole entry, looked up): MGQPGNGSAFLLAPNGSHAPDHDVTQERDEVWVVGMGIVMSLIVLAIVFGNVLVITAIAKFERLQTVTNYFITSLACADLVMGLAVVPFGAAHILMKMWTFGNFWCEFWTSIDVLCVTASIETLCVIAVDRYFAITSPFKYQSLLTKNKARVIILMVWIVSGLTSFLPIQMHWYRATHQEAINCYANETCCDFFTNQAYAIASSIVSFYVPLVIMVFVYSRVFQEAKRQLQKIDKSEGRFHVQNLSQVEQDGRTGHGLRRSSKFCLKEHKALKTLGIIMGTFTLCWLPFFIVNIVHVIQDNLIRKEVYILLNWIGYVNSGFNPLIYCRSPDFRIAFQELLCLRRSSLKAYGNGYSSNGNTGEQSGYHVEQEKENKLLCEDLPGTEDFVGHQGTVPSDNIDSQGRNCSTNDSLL
KiSS-1 receptor (Homo sapiens), sequence (Q969F8 whole entry, looked up): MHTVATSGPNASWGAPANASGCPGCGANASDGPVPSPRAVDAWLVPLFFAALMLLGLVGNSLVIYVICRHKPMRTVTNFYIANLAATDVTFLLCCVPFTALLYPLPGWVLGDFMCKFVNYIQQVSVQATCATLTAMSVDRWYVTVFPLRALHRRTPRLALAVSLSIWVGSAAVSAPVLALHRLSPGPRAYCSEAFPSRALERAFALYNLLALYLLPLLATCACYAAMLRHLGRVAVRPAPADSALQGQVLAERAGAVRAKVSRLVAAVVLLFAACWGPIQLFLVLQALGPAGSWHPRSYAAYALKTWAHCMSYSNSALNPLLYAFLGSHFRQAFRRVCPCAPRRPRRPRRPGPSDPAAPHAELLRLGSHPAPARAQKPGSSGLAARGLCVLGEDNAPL
Muscarinic acetylcholine receptor M1 (Homo sapiens), sequence (P11229 whole entry, looked up): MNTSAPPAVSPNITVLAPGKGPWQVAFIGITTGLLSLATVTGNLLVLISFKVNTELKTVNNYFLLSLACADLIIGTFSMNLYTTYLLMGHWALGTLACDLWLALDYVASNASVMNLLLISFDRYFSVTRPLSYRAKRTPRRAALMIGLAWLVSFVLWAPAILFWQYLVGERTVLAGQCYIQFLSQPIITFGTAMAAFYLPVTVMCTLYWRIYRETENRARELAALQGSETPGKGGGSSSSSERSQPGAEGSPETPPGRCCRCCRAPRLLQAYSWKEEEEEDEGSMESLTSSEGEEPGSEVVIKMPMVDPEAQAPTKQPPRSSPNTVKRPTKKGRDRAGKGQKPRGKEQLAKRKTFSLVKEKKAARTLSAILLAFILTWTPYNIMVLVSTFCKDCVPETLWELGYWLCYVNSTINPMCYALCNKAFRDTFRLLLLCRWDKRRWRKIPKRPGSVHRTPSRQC
5-hydroxytryptamine receptor 2A (Homo sapiens), sequence (P28223 whole entry, looked up): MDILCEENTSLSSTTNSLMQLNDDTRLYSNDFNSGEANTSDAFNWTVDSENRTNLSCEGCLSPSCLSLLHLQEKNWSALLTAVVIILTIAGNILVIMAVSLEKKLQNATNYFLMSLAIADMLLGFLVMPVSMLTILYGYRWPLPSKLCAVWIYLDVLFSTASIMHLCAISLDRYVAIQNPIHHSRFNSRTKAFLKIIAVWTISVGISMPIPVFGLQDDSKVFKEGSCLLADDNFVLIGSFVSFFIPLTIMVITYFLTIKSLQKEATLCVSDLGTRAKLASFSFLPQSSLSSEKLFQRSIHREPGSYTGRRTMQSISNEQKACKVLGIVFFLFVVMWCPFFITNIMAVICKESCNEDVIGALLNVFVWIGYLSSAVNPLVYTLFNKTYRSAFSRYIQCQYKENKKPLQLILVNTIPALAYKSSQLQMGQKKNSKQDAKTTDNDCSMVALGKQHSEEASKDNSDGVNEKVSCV
Gonadotropin-releasing hormone receptor (Homo sapiens), sequence (P30968 whole entry, looked up): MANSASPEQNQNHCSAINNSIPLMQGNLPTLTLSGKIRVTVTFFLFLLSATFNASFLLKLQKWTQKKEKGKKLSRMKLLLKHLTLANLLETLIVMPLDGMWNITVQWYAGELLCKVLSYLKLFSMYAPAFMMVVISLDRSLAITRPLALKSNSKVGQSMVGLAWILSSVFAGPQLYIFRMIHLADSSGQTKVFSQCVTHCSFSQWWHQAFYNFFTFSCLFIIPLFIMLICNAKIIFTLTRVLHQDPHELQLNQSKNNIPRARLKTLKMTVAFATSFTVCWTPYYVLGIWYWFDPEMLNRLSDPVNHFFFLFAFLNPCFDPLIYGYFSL

With `O=C(O)CCCC(=O)O`, the Potency entry in assay [1], in assay [2], in assay [3], in [4], in assay [5] and in assay [6] was “inactive” each time. Moreover, the Potency result in assay [7], in assay [8], in [9], in [10], in assay [11] and in assay [12] was “inactive” in each case. Besides, the Potency result in [13], in assay [14], in assay [15], in assay [16], in [17] and in assay [18] was “inactive” throughout. The Potency result in assay [19] is “inactive”.

As for `Cc1ccc([N+](=O)[O-])cc1N`, the Potency entry in [1], in [2], in assay [3], in assay [4], in assay [5] and in assay [6] was “inactive” in each case. The Potency result in assay [7], in [8], in assay [9], in [10], in assay [11] and in assay [12] was “inactive” each time. In addition, the Potency result in assay [13], in assay [14], in assay [15], in assay [17], in assay [18] and in assay [20] was “inactive” each time. Further, the Potency result in [19] was “inactive”.

`CCOC(=O)C(C#N)=C(c1ccccc1)c1ccccc1`: the Potency result in [1], in assay [2], in assay [3], in assay [4], in assay [5] and in assay [6] was “inactive” each time. The Potency result in assay [7], in [8], in assay [9], in [10], in assay [11] and in assay [12] was “inactive” throughout. For the same compound, the Potency result in [13], in [14], in assay [15], in [16], in assay [18] and in [20] was “inactive” each time. The Potency entry in assay [19] is “inactive”.

Take `CCCCNS(=O)(=O)c1ccccc1`: the Potency result in assay [1], in assay [2], in assay [3], in assay [4], in assay [5] and in assay [6] was “inactive” in each case. Further, the Potency result in assay [7], in assay [8], in assay [9], in [10], in assay [11] and in assay [12] was “inactive” each time. The Potency result in assay [13], in assay [14], in [15], in [16], in assay [17] and in [18] was “inactive” in each case. For the same compound, the Potency result in assay [20] and in assay [19] was “inactive” in each case.

As to `COCC(=O)O`, the Potency entry in [1], in assay [2], in [3], in [4], in [5] and in assay [6] was “inactive” throughout. The Potency result in assay [7], in assay [8], in assay [9], in [10], in [11] and in assay [12] was “inactive” throughout. The Potency result in assay [13], in assay [15], in assay [17], in assay [18], in assay [20] and in assay [19] was “inactive” each time. Besides, in [14], the Potency is 8.63 µM (active) and inactive.

Turning to `CC1(C)NC(=O)NC1=O`, the Potency result in [1], in [2], in assay [3], in assay [4], in [5] and in assay [6] was “inactive” throughout. Further, the Potency result in [7], in assay [8], in assay [9], in [10], in assay [11] and in assay [12] was “inactive” in each case. Also, the Potency entry in assay [13], in assay [14], in assay [15], in assay [16], in assay [17] and in assay [20] was “inactive” throughout. Besides, the Potency result in assay [19] was “inactive”.

Regarding `C1CNCCN1`, the Potency result in assay [1], in [2], in [3], in assay [4], in assay [5] and in assay [6] was “inactive” in each case. For the same compound, the Potency entry in assay [7], in [8], in [9], in assay [10], in [11] and in [12] was “inactive” in each case. Also, the Potency entry in [13], in assay [15], in [16], in [18], in assay [20] and in assay [19] was “inactive” in each case. Also, the Potency in [14] is 4.86 µM (active) and inactive.

As to `Cc1ccc(S(=O)(=O)O)cc1C`, the Potency result in [1], in assay [2], in assay [3], in assay [4], in assay [5] and in [6] was “inactive” throughout. In addition, the Potency result in assay [7], in [8], in assay [9], in assay [10], in assay [11] and in assay [12] was “inactive” in each case. The Potency entry in [13], in [14], in assay [15], in assay [16], in assay [18] and in [20] was “inactive” throughout. The Potency result in assay [19] was “inactive”.
